Laboratory results as given in PubChem BioAssay (NCATS).
Values joined by “and” are separate entries in the source; they are usually repeats but may differ in a detail not shown here. Identical values can stand only once. Records with an inconclusive call do not appear. More than one record can exist for a structure, and the calls need not agree. Active and inactive are the calls of the source. Unless noted, calls follow the shape of the dose curve; as a rule, active = well fitted curve in the direction sought with a large enough effect; inconclusive = small, poorly fitted or top-dose-only effect, or another doubt; inactive = no such curve, though single readings can be large; an effect the other way counts as inactive or inconclusive.

Key:
[1] = molecular target: Guanine nucleotide-binding protein G(i) subunit alpha-1 (Homo sapiens) (UniProt P63096); assay: qHTS Assay for Inhibitors of RGS12 GoLoco Motif Activity (Green Fluorophore) (AID 879);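 also: 0% = labeled peptide with Gαi1 and full inhibition = labeled peptide alone without protein; negative values mean loss of peptide binding seen as reduced polarization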
Outline: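 Fluorescence polarization assay: 50 nM Gαi1 with 10 nM FITC-labeled RGS12 GoLoco peptide in 10 mM Tris pH 7.5, 150 mM NaCl, 0.1 mM GDP, 0.05% NP40, 10 min at room temperature with compound.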

[2] = molecular target: Cytochrome P450 3A4 (Homo sapiens) (UniProt P08684); assay: qHTS Assay for Activators of Cytochrome P450 3A4 (AID 885); also: nearly all actives have a fitted effect of over 65% in size
Outline: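 Human CYP3A4 (20 nM) with Luciferin-PPXE at 25 uM (its KM) in 200 mM KPO4; 10 min compound preincubation, then NADPH regeneration and 60 min reaction at RT. Luciferin read by luminescence; normalized to 57 uM ketoconazole full inhibition.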

[3] = molecular target: Cytochrome P450 2D6 (Homo sapiens) (UniProt P10635); assay: qHTS Assay for Inhibitors and Substrates of Cytochrome P450 2D6 (AID 891); also: nearly all actives have a fitted effect of over 60% in size; also: potency is read from the fitted curve at half-maximal effect
Outline: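 Human CYP2D6 (5 nM) with 30 uM Luciferin-ME EGE (at Km) in 100 mM KPO4, compound preincubated 10 min, then NADPH regeneration system for 60 min at room temperature. Luciferin read by luminescence; normalized to 1.43 uM quinidine.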

[4] = molecular target: Cytochrome P450 2C19 (Homo sapiens) (UniProt P33261); assay: qHTS Assay for Inhibitors and Substrates of Cytochrome P450 2C19 (AID 899); also: nearly all actives have a fitted effect of over 60% in size; also: potency is read from the fitted curve at half-maximal effect
Outline: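 In 50mM KPO4, the reaction held 5nM enzyme and KM-level (10uM) Luciferin-H EGE; it ran 60 min at 37C after NADPH regeneration and a 10 min compound preincubation. Luminescence values were scaled to 57uM ketoconazole as complete inhibition.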

[5] = Confirmation and Secondary Assay for Modulators of Hemoglobin Beta Chain Splicing at IVS2 654 locus (AID 910);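 also: per-well total GFP intensity by laser scanning cytometry after 2-day treatment; % of control where 0% means no effect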
Outline: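 HeLa cells stably carrying EGFP interrupted by mutant beta-globin IVS2-654 intron (CMV-driven) were treated with compound for 2 days at 37C; corrected splicing was scored as total peak GFP intensity per well (488 nm excitation, 500-520 nm emission).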

[6] = qHTS Assay for Identification of Small Molecule Agonists for Thrombopoietin (TPO) Signaling Pathway (AID 917); also: % is scaled to controls: 0 for no effect and ±100 for the full control effect
Outline: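 IL-3-dependent murine pro-B Ba/F3 cells, stably transfected with human TPO receptor and GpIIb-promoter luciferase, are incubated 24 hrs at 37 C with test compound and 26 pM TPO; luciferase signal is read after 10 min at room temperature.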

[7] = Confirmation and Secondary Assay for Modulators of Hemoglobin Beta Chain Splicing at IVS2 705 locus (AID 930);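 also: HeLa cells stably expressing the EGFP-705 splicing reporter; % of control where 0% means no effect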
Outline: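 Restored EGFP fluorescence after 2-day compound exposure reports splicing correction in IVS2-705 EGFP reporter HeLa cells; positive control was 500 nM splice-blocking PNA oligo. Signal measured as well total peak GFP intensity (488 nm excitation).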

[8] = molecular target: Pyruvate kinase (Leishmania mexicana) (UniProt Q27686); assay: qHTS Validation Assay for Inhibitors of Leishmania Mexicana Pyruvate Kinase (AID 945);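 also: 0% = DMSO only neutral control wells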
Outline: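 Purified LmPYK (E451W mutant, 0.2 nM) was incubated 1 h at room temperature with 0.5 mM PEP and 0.1 mM ADP in 50 mM imidazole pH 7.2, 50 mM KCl, 7 mM MgCl2; ATP formed was read by PKLight luminescence, normalized to DMSO wells.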

[9] = Cellular Toxicity (caspase-3) H-4-II-E (AID 663);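 also: cells exposed to compound for 16 hr before readout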
Outline: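 Luminescence from caspase-cleaved aminoluciferin substrate, read 20 min after reagent addition, reports caspase 3/7 activation in rat H-4-II-E cells after 16 hr compound exposure. Normalized to DMSO (basal) and 100 uM tamoxifen (100%); AC50 from Hill fits.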

[10] = Cellular Toxicity (caspase-3) Hek293 (AID 664); details: HEK293 caspase-3 activation; caspase-3 activation: at 92.2 µM (top of the series), DMSO = 0%, 100 µM tamoxifen = 100%;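 also: cells exposed to compound for 16 h at 37 °C before readout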; also: potency is read from the fitted curve at half-maximal effect
Outline: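 Activation of caspase-3/7 is measured as increased luminescence from cleaved peptide-aminoluciferin substrate in HEK293 cells treated 16 hours at 37 °C. AC50 values come from Hill-equation fits of concentration-response data.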

[11] = Cellular Toxicity (caspase-3) N2a (AID 665);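 also: compound exposure lasted 16 h at 37 °C before readout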
Outline: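 Plated mouse neuroblastoma N2a cells received titrated compounds for 16 h in complete medium. Caspase activity was then detected with a peptide-aminoluciferin luminescent reagent.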

[12] = Cellular Toxicity (caspase-3) Renal Proximal Tubule (AID 667);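 also: cells exposed to compound for 16 hours at 37 °C before detection; 0% = DMSO basal and 100% = 10 µM staurosporine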
Outline: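 Caspase-Glo 3/7 read-out, rat primary kidney proximal tubule cells. Compound exposure 16 h, 37 °C; detection after 1 h at RT. Activity scaled to DMSO and 10 uM staurosporine.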

[13] = Cell Viability - LYMP2-001 (AID 921);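 also: cells exposed to compound for 24 h at 37 °C; 0% = DMSO only and full inhibition = tetraoctylammonium bromide control wells; nearly all actives have a fitted effect of over 70% in size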
Outline: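 A lymphoblastoid cell line of human origin was treated with library compounds across a concentration series for 24 hours, and viable cell number was estimated from ATP-driven luciferase light output. Hill modeling gave AC50.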

[14] = MultiTox-Fluor Cytotoxicity Assay - LYMP1-001 - Dead Cells (AID 946);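 also: 0% = DMSO and 100% = tetraoctylammonium bromide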
Outline: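 LYMP1-001 lymphoblastoid cells (2500/well) treated 16 h at 37 C. Dead-cell protease cleavage of bis-AAF-R110 read at Ex/Em 485/520. Normalized to DMSO and 15 uM tetraoctylammonium bromide; AC50 from Hill fits.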

[15] = MultiTox-Fluor Cytotoxicity Assay - LYMP1-001 - Live Cells (AID 947);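 also: 0% = DMSO only and full inhibition = tetraoctylammonium bromide control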
[16] = molecular target: Muscarinic acetylcholine receptor M1 (Rattus norvegicus) (UniProt P08482); assay: qHTS Assay for Antagonists of Acetylcholine Muscarinic M1 Receptor: Measurement of IP-One Response (AID 944); also: nearly all actives have a fitted effect of over 75% in size
Outline: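 Steps: plate transfected CHO-M1 cells overnight; add test compound, 10 min; add carbachol (200 nM, EC80) in stimulation buffer with LiCl; incubate 30 min; add labelled IP1 tracer and anti-IP1 antibody in lysis buffer; read HTRF after 10 min.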

[17] = qHTS Assay for Identification of Small Molecule Agonists for Hypoxia Response Element Signaling Pathway (AID 914; active = well fitted activation curve with a large enough effect in the signal ratio, with a control signal flat, not every such curve was filed as active; the % refers to the signal ratio; also: % of control where 0% means no effect); details: ME-180 (cervical carcinoma) HRE-bla reporter, beta-lactamase ratio, CoCl2, 17 h; stronger effect = higher value
Outline: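 AC50 values come from titration-series %Activity, taken as the 460/530nm ratio of CCF4 fluorescence (excitation 405nm). CellSensor HRE-bla ME-180 cells were treated 17 hours at 37 C with compound plus an EC50 level of CoCl2.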

[18] = molecular target: Muscarinic acetylcholine receptor M1 (Rattus norvegicus) (UniProt P08482); assay: qHTS Assay for Antagonists of Acetylcholine Muscarinic M1 Receptor: Kinetic Measurement of Intracellular Calcium Response (AID 943);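 also: Fluo-4 calcium signal as peak divided by basal fluorescence over 4 min; nearly all actives have a fitted effect of over 75% in size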
Outline: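 Intracellular calcium flux, recorded with Fluo-4 in a kinetic plate reader, served as signal; the response to carbachol at EC80 (100 nM final) was taken as maximal over minimal fluorescence after a 10 min compound pre-incubation in rat M1-CHO cells.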

[19] = qHTS Assay for Identification of Small Molecule Antagonists for NFkB Signaling Pathway (AID 895; active = well fitted inhibition curve with a large enough effect in the signal ratio, with a control signal flat, not every such curve was filed as active; the % refers to the signal ratio; also: % is scaled to controls: 0 for no effect and ±100 for the full control effect)
Outline: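 NFkB-bla ME-180 cervical carcinoma cells with beta-lactamase reporter under NFkB response element; compounds added, then TNF alpha at 10 pM final (EC50), 5 h at 37 C. LiveBLAzer substrate 2 h, room temperature; emission 460/530 nm at 405 nm excitation.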

Sequence of Cytochrome P450 2D6 (Homo sapiens) (P10635 whole entry, looked up): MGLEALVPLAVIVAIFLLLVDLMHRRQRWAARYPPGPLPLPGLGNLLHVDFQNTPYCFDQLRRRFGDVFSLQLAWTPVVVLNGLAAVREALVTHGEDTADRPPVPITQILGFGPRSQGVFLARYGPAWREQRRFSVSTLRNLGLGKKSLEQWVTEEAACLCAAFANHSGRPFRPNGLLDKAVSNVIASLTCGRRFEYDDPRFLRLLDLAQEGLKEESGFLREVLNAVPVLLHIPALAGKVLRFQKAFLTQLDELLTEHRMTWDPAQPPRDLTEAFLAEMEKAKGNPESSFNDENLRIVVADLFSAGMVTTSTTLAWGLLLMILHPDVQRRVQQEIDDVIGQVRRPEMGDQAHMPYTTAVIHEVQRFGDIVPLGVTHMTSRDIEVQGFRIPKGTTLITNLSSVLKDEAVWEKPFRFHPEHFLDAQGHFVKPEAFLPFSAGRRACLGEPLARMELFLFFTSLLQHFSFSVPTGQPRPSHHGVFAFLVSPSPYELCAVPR
Sequence of Pyruvate kinase (Leishmania mexicana) (Q27686 2-499 E452W): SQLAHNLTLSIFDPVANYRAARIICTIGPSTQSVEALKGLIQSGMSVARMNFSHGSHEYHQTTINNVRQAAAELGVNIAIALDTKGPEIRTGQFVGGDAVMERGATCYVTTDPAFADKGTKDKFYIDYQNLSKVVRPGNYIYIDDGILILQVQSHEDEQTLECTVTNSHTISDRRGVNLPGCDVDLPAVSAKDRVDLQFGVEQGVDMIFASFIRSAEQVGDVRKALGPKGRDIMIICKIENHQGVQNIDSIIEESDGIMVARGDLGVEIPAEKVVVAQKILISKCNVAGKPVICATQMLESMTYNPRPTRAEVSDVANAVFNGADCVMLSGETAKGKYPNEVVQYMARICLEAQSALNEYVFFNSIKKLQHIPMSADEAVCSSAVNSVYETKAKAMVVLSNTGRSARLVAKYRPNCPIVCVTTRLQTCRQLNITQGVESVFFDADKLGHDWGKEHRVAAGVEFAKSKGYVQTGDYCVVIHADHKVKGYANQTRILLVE
Sequence of Cytochrome P450 3A4 (Homo sapiens) (P08684 whole entry, looked up): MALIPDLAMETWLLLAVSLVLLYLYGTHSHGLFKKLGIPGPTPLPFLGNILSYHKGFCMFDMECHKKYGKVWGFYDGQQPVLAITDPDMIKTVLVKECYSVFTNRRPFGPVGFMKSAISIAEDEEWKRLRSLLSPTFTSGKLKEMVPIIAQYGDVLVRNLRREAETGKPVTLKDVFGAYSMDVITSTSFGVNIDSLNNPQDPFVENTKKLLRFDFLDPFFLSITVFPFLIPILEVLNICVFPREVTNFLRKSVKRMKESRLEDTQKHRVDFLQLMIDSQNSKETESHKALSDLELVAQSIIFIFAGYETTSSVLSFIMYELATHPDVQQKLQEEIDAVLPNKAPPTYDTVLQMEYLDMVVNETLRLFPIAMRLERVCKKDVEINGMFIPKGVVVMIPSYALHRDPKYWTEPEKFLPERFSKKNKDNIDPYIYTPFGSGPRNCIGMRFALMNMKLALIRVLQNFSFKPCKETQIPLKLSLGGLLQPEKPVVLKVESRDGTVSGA
Sequence of Cytochrome P450 2C19 (Homo sapiens) (P33261 whole entry, looked up): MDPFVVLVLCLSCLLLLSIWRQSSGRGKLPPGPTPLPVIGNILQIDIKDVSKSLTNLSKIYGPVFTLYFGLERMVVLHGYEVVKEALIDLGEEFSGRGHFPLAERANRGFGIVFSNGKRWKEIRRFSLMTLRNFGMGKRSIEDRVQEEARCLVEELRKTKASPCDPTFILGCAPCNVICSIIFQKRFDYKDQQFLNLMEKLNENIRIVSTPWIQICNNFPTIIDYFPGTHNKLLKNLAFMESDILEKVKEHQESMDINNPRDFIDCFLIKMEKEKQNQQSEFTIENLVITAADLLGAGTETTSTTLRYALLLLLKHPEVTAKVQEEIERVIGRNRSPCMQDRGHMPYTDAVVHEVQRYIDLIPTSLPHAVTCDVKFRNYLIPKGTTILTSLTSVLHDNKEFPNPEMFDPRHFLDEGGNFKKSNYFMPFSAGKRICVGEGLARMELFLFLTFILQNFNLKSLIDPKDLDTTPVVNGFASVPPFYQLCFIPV
Sequence of Muscarinic acetylcholine receptor M1 (Rattus norvegicus) (P08482 whole entry, looked up): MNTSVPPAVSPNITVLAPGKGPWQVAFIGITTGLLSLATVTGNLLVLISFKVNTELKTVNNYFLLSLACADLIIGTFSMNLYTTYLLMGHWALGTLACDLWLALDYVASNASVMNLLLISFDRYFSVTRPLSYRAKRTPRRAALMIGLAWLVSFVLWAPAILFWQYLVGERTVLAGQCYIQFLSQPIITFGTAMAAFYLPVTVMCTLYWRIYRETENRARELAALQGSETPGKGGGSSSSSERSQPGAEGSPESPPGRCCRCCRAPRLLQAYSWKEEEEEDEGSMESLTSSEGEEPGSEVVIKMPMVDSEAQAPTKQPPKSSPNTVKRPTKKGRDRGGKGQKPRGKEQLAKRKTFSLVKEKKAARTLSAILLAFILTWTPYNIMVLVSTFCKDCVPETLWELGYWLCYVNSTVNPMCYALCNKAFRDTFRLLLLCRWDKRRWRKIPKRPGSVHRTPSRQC
Sequence of Guanine nucleotide-binding protein G(i) subunit alpha-1 (Homo sapiens) (P63096 whole entry, looked up): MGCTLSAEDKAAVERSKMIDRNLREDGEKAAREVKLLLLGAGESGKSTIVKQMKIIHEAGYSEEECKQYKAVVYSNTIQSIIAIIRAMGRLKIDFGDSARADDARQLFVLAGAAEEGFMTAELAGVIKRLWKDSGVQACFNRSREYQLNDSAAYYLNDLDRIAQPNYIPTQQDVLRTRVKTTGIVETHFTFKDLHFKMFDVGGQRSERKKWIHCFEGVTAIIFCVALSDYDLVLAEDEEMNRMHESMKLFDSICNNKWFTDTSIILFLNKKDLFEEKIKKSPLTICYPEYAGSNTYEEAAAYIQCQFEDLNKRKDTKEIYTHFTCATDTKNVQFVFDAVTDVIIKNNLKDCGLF

CN1C(C(=O)Nc2ccccn2)=C(O)c2ccccc2S1(=O)=O
inactive: Potency [1] | Potency [2] | Potency [3] | Potency [5] | Potency [6] | outcome [7] | Potency [8]
inactive and 6.31 µM (active): Potency [4]

NS(=O)(=O)c1cc2c(cc1Cl)NCNS2(=O)=O
inactive: outcome [9] | Potency [10] | outcome [11] | outcome [12] | Potency [1] | Potency [5] | Potency [6] | outcome [13] | outcome [7] | Potency [8] | Potency [14] | outcome [15]

COc1ccc(CCN(C)CCCC(C#N)(c2ccc(OC)c(OC)c2)C(C)C)cc1OC (configuration not stated)
inactive: outcome [9] | Potency [10] | outcome [11] | outcome [12] | Potency [14] | outcome [15]

CC(COc1ccccc1)N(CCCl)Cc1ccccc1 (configuration not stated)
active: Potency [10] 31.6 µM
inactive: outcome [9] | Potency [2] | Potency [5] | outcome [7] | Potency [14] | outcome [15]

N[C@@H](Cc1c[nH]c2ccc(O)cc12)C(=O)O
inactive: outcome [9] | Potency [10] | outcome [11] | outcome [12] | Potency [1] | Potency [2] | Potency [3] | Potency [4] | Potency [6] | outcome [13] | Potency [16] | Potency [8] | Potency [14] | outcome [15]

Cn1c(=O)c2c(ncn2C)n(C)c1=O
inactive: outcome [9] | Potency [10] | outcome [11] | outcome [12] | Potency [1] | Potency [3] | Potency [4] | Potency [5] | activation [17] -1.38% | Potency [6] | outcome [13] | outcome [7] | Potency [16] | Potency [14] | outcome [15]

Nc1ccn([C@H]2CC[C@@H](CO)O2)c(=O)n1
inactive: outcome [9] | Potency [10] | outcome [11] | outcome [12] | Potency [1] | Potency [5] | Potency [6] | outcome [13] | outcome [7] | Potency [18] | Potency [16] | Potency [8] | Potency [14] | outcome [15]

Cc1cn([C@H]2C=C[C@@H](CO)O2)c(=O)[nH]c1=O
inactive: outcome [9] | Potency [10] | outcome [11] | outcome [12] | Potency [1] | Potency [6] | outcome [13] | Potency [8] | Potency [14] | outcome [15]

Cc1cc(C(C)(C)C)cc(C)c1CC1=NCCN1
inactive: Potency [1] | Potency [2] | Potency [5] | Potency [6] | outcome [7] | Potency [8]
active: Potency [3] 3.98 µM

O=c1c(O)c(-c2ccc(O)c(O)c2)oc2cc(O)cc(O)c12
inactive: Potency [1] | Potency [2] | Potency [3] | Potency [5] | Potency [6] | outcome [7] | Potency [8]

Clc1ccc(C(c2ccccc2Cl)C(Cl)Cl)cc1 (configuration not stated)
active: caspase-3 activation [10] 133%
inactive: outcome [12] | Potency [1] | Potency [5] | Potency [6] | outcome [13] | outcome [7] | Potency [8] | Potency [14] | outcome [15]

CS(=O)(=O)Nc1ccc([N+](=O)[O-])cc1Oc1ccccc1
inactive: Potency [1] | Potency [2] | Potency [3] | Potency [19] | Potency [4] | Potency [5] | Potency [6] | outcome [7]

NCCS(=O)(=O)O
inactive: outcome [9] | Potency [10] | outcome [11] | outcome [12] | Potency [1] | Potency [6] | outcome [13] | Potency [18] | Potency [16] | Potency [8] | Potency [14] | outcome [15]

Cc1cn([C@H]2C[C@H](N=[N+]=[N-])[C@@H](CO)O2)c(=O)[nH]c1=O
inactive: outcome [9] | Potency [10] | outcome [11] | outcome [12] | outcome [13] | Potency [14] | outcome [15]
